Laboratory results published in PubChem BioAssay (Tox21).
Inconclusive results are not listed. Activity calls are given as the source filed them. Unless noted, the call rests on the fitted dose curve; in most records, active means well fitted curve in the direction sought with a large enough effect in the repeat runs; inconclusive means weak or mixed curves; inactive means no such curve, though single readings can be large; an effect the other way counts as inactive or inconclusive.

What was measured:
[1] = qHTS assay to identify small molecule antagonists of the vitamin D receptor (VDR) signaling pathway - cell viability counter screen (AID 743225); further: nearly all actives have a fitted effect of over 50% in size
How it was run: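 VDR-bla HEK 293T cells, 4 h pre-incubation at 37C, then compound plus 1-alpha,25-dihydroxyvitamin D3 (3 nM final) for 16 h. After the beta-lactamase FRET read, CellTiter-Glo was added to the same wells; luminescence after 30 min at room temperature.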

[2] = qHTS assay to identify small molecule agonists of the NFkB signaling pathway (AID 1159509; active means well fitted curve in the direction sought with a large enough effect in the signal ratio in the repeat runs, not every such curve was filed as active; the % refers to the signal ratio; further: series mostly up to about 61 µM)
How it was run: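 NFkB-bla ME-180 cells with a beta-lactamase reporter under an NF-kB response element were plated overnight, treated with compounds in DMSO for 5 hr at 37 C, then loaded with FRET substrate for 1.5 hr at room temperature.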

[3] = qHTS assay to identify small molecule agonists of the NFkB signaling pathway - cell viability counter screen (AID 1159515; calls by dose curve; further: series mostly up to about 61 µM; nearly all actives have a fitted effect of over 55% in size)
How it was run: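 Viability in NFkB-bla ME-180 cells was measured by CellTiter-Glo luminescence, 30 min room temperature, in wells already treated 5 hr with compounds and read for reporter FRET.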

[4] = qHTS assay to identify small molecule agonists of the endoplasmic reticulum stress response signaling pathway - cell viability counter screen (AID 1159517; calls by dose curve; further: nearly all actives have a fitted effect of over 50% in size; further: potency means the concentration at half of the fitted maximal effect)
How it was run: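 Luminescence readout: CellTiter-Glo, 30 min RT, same wells as the ESRE-bla reporter read. HeLa ESRE-bla, 1,500 cells/well, o/n 37 C; cpd 5 hr 37 C/5% CO2.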

[5] = qHTS assay to identify small molecule antagonists of the retinoid-related orphan receptor gamma (ROR-gamma) signaling pathway - cell viability counter screen (AID 1159520); further: nearly all actives have a fitted effect of over 50% in size; further: potency means the concentration at half of the fitted maximal effect
How it was run: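 Tet-on ROR gamma CHO cells (1,000/well) were plated 4 hr, given compounds in DMSO for 2 hr at 37 C, then induced with 1 uM final doxycycline for 16 hr. Viability was read as ATP by CellTiter-Glo luminescence after 30 min.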

[6] = qHTS assay to identify small molecule agonists of the AP-1 signaling pathway - cell viability counter screen (AID 1159525; calls by dose curve; further: nearly all actives have a fitted effect of over 55% in size)
How it was run: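 ME-180 AP-1-bla, 2500 cells/well, Opti-MEM + 0.5% dialyzed FBS; overnight 37 °C; cpd 15-pt titration, 5 h 37 °C; CellTiter-Glo 30 min RT; luminescence read; normalised to TOAB and DMSO controls.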

[7] = qHTS assay to identify small molecule agonists of the AP-1 signaling pathway (AID 1159526; calls by dose curve)
[8] = target: Retinoic acid receptor RXR-alpha (Homo sapiens) (UniProt P19793); experiment: qHTS assay to identify small molecule agonists of the RXR signaling pathway (AID 1159527; calls by dose curve; further: nearly all actives have a fitted effect of over 35% in size)
Sequence of Retinoic acid receptor RXR-alpha (Homo sapiens) (P19793 whole entry, looked up): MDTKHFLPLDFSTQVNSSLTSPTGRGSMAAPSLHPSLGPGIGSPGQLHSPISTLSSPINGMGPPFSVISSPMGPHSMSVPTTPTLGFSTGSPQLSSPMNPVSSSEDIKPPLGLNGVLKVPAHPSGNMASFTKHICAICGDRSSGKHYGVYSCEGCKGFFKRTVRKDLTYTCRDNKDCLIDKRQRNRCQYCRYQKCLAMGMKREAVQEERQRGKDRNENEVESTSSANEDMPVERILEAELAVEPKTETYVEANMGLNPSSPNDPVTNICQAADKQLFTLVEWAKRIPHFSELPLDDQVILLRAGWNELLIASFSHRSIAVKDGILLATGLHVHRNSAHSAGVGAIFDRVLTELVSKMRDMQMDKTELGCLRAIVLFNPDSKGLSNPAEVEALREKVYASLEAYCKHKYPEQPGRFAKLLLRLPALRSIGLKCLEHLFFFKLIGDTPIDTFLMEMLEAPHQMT
How it was run: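 GeneBLAzer RXR-alpha-UAS-bla HEK 293T cells in medium with 2% charcoal-stripped FBS, pre-incubated 5 hr at 37 C, then exposed to compounds 16 hr. Beta-lactamase reporter read by FRET substrate, 2 hr room temperature, 460/530 nm emission.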

[9] = qHTS assay to identify small molecule agonists of the RXR signaling pathway - cell viability counter screen (AID 1159529); further: series mostly up to about 77 µM; nearly all actives have a fitted effect of over 50% in size
How it was run: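 RXR-alpha-UAS-bla HEK 293T cells in medium with 2% charcoal-stripped FBS were preincubated 5 hr, then exposed to compounds for 16 hr at 37 C. Viability was read as CellTiter-Glo luminescence after 30 min at room temperature.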

[10] = qHTS assay to identify small molecule antagonists of the retinoid acid receptor (RAR) signaling pathway - cell viability counter screen (AID 1159551); further: nearly all actives have a fitted effect of over 35% in size
How it was run: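 Following overnight attachment, C3RL4 reporter cells received DMSO-dissolved compounds and then retinol (1 uM final). Six hours later at 37 C, ATP content was measured by CellTiter-Glo luminescence.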

[11] = qHTS assay to identify small molecule antagonists of the retinoic acid receptor (RAR) signaling pathway (AID 1159552; further: nearly all actives have a fitted effect of over 50% in size; further: potency means the concentration at half of the fitted maximal effect)
How it was run: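 RARE-luc C3RL4 cells; cpds + 1 uM (final) retinol, 6 hr, 37 C/5% CO2; luciferase reagent, 30 min RT, luminescence readout. Inhibitors of retinol-driven signal scored.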

[12] = qHTS assay to identify small molecule agonists of the retinoic acid receptor (RAR) signaling pathway (AID 1159553); further: potency means the concentration at half of the fitted maximal effect
How it was run: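 Cell line C3RL4, RARE luciferase reporter. Treatment: compounds in DMSO, 6 hr, 37 C, 5% CO2, after overnight plating. Detection: luminescence, 30 min RT after reagent.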

[13] = target: Nuclear receptor ROR-gamma (Homo sapiens) (UniProt P51449); experiment: qHTS assay to identify small molecule antagonists of the retinoid-related orphan receptor gamma (ROR-gamma) signaling pathway (AID 1159521; further: nearly all actives have a fitted effect of over 50% in size; further: potency means the concentration at half of the fitted maximal effect)
How it was run: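 Tet-on RORγ CHO cells carrying a ROR response element–luciferase reporter were pretreated with compounds for 2 h, then induced with 1 uM (final) doxycycline hyclate for 16 h at 37 C. Antagonism was read as decreased ONE-Glo luminescence.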

[14] = qHTS assay to identify small molecule antagonists of the estrogen related receptor (ERR) signaling pathway - cell viability counter screen (AID 1224818);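 further: series mostly up to about 46 µM; viability measured after 17.5 h of compound exposure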
How it was run: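 Here, ERR cells are plated at 2,000 cells per well, allowed 6 h to attach, and treated with compounds in DMSO for 17.5 h at 37 C. CellTiter-Fluor is then added and fluorescence read after 30 min.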

[15] = qHTS assay to identify small molecule antagonists of the estrogen related receptor (ERR) signaling pathway (AID 1224819)
How it was run: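 LOPAC library screened for antagonism as reduced One-Glo luminescence in ERR reporter cells (2,000/well). Compounds were added after 6 h pre-incubation and left 18 h at 37C; reading followed a 30 min room-temperature reagent step.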

[16] = qHTS assay to identify small molecule agonists of the estrogen related receptor (ERR) signaling pathway (AID 1224820)
How it was run: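 ERR reporter cells (NTP line) plated 2,000/well, incubated 6 h at 37 C/5% CO2, then pinned with compounds in DMSO and held 18 h at 37 C. One-Glo added; luminescence read after 30 min at room temperature.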

[17] = test system: estrogen-related receptor alpha (ERRalpha) with PGC-1alpha coactivator, human; experiment: qHTS assay to identify small molecule antagonists of the estrogen related receptor signaling pathway with the pleiotropic PPARgamma coactivator (PGC) (AID 1224821; calls by dose curve)
How it was run: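 Cells engineered for PGC/ERR signalling (line from NTP) were plated 6 h at 37 C/5% CO2, then exposed to DMSO-dissolved compound for 18 h at 37 C. Luciferase activity was read by One-Glo luminescence after 30 min at room temperature.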

[18] = qHTS assay to identify small molecule antagonists of the estrogen related receptor signaling pathway with the pleiotropic PPARgamma coactivator (PGC) cell viability counter screen (AID 1224822;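 further: series mostly up to about 46 µM; viability read after 17.5 h compound exposure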)
How it was run: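 qHTS format, DMSO compound stocks pin-transferred onto PGC/ERR cells 6 h after plating; 17.5 h exposure at 37 C, then CellTiter-Fluor fluorescence.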

[19] = qHTS assay to identify small molecule agonists of the estrogen related receptor signaling pathway with the pleiotropic PPARgamma coactivator (PGC) (AID 1224823)
How it was run: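 PGC/ERR reporter cells were seeded, rested 6 h at 37 C/5% CO2, then exposed to compounds in DMSO by pin transfer for 18 h at 37 C. Luciferase activity was read as luminescence after One-Glo reagent and 30 min at room temperature.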

Measured: Potency

COC1CCC=CO1 (configuration not stated)
active: [4] 55.3 µM
not listed: [13] | [14] | [15] | [16] | [17] | [18] | [19]
inactive: all other assays above

CC(C)c1ccc(C(=O)N=C(N)N)cc1S(C)(=O)=O
not listed: [8] | [14] | [15] | [16] | [17] | [18] | [19]
inactive: all other assays above

CCCc1nc2c(C)cc(-c3nc4ccccc4n3C)cc2n1Cc1ccc(-c2ccccc2C(=O)O)cc1
inactive: [2] | [3] | [4] | [5] | [6] | [7] | [10] | [11] | [12]

CCCCOC(=O)CCCCC(=O)OCCCC
not listed: [8] | [14] | [15] | [16] | [17] | [18] | [19]
inactive: all other assays above

CCOCCC(=O)OCC
not listed: [13] | [14] | [15] | [16] | [17] | [18] | [19]
inactive: all other assays above

CC(CCc1ccc(O)cc1)NCCc1ccc(O)c(O)c1 (configuration not stated)
not listed: [11] | [12] | [13]
inactive: all other assays above

O=C(O)CCC(=O)c1ccc(-c2ccccc2)cc1
active: [12] 11.9 µM
inactive: [1] | [2] | [3] | [4] | [5] | [6] | [7] | [9] | [10] | [11]

CNc1c2c(nn1C)CCCC2
not listed: [13] | [14] | [15] | [16] | [17] | [18] | [19]
inactive: all other assays above

CC1C(C)(C)C2=C(C(=O)CCC2)C1(C)C (configuration not stated)
not listed: [7] | [14] | [15] | [16] | [17] | [18] | [19]
inactive: all other assays above

CCCCCCCC/C=C/C(=O)O
inactive: [2] | [3] | [4] | [5] | [13] | [6] | [7] | [10]

O=[N+]([O-])C1(Br)COCOC1
active: [5] 24.3 µM | [13] 24.3 µM | [11] 43.3 µM
inactive: [1] | [2] | [3] | [4] | [6] | [7]

COc1cc(NC(C)CCCN)c2ncccc2c1 (configuration not stated)
not listed: [8] | [11] | [14] | [15] | [16] | [17] | [18] | [19]
inactive: all other assays above

CC/C=C\C/C=C\C/C=C\CCCCCCCC(=O)OCC
inactive: [2] | [3] | [4] | [5] | [6] | [7] | [10] | [11]

COc1ccc(-n2nc(C(F)F)cc2-c2ccc(S(C)=O)cc2)cc1 (configuration not stated)
not listed: [8] | [11] | [14] | [15] | [16] | [17] | [18] | [19]
inactive: all other assays above

C1=CCC2CC=CC2C1 (configuration not stated)
inactive: [1] | [2] | [3] | [4] | [5] | [6] | [7] | [8] | [9] | [10]

CCC(=O)OCc1ccc(OC)cc1
not listed: [1] | [8] | [14] | [15] | [16] | [17] | [18] | [19]
inactive: all other assays above

O=C(O)CCCc1c[nH]c2ccccc12
inactive: [1] | [2] | [3] | [4] | [5] | [13] | [6] | [7] | [9] | [10]

CCCCCc1ccco1
inactive: [2] | [3] | [4] | [5] | [13] | [6] | [7] | [9] | [10] | [12]

Cc1cc(CCC(=O)OCCOCCOCCOC(=O)CCc2cc(C)c(O)c(C(C)(C)C)c2)cc(C(C)(C)C)c1O
inactive: [2] | [3] | [4] | [5] | [6] | [7] | [8] | [10] | [11] | [12]

CC(C)(C)CCCCCCOC(=O)c1ccccc1C(=O)OCCCCCCC(C)(C)C
inactive: [2] | [3] | [4] | [5] | [13] | [6] | [7] | [10] | [12]

CCO[Si](C)(CCCOCC1CO1)OCC (configuration not stated)
not listed: [13] | [14] | [15] | [16] | [17] | [18] | [19]
inactive: all other assays above

C[C@@H]1C[C@H]2[C@@H]3CCC4=CC(=O)C=C[C@]4(C)[C@@]3(F)[C@@H](O)C[C@]2(C)[C@@]1(O)C(=O)COP(=O)(O)O
inactive: [2] | [3] | [5] | [13] | [6] | [7] | [8] | [9] | [10]

CCCC(=O)OC(=O)CCC
not listed: [1] | [8] | [14] | [15] | [16] | [17] | [18] | [19]
inactive: all other assays above
